Data on eight compounds can be found in PubChem BioAssay (NCI).

About 83,000 compounds went through this panel and 20% of them were active in at least one assay; those are over-represented in the sample as a whole.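 Single-concentration screen, 48 h exposure, 96-well plates. Endpoint: percent growth. Below 10 = active.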 A number with no mark means an inactive call. Active and inactive are the calls of the source.

Some test systems named below: SK-MEL-2 melanoma; EKVX NSCLC; SN12C renal; UO-31 renal; TK-10 renal; ACHN renal; A498 renal; CCRF-CEM leukemia; MOLT-4 leukemia; SR leukemia; RPMI-8226 leukemia; OVCAR-8 ovarian; OVCAR-5 ovarian; OVCAR-4 ovarian; SK-OV-3 ovarian; IGROV1 ovarian; OVCAR-3 ovarian; HS 578T breast; NCI/ADR-RES ovarian.
Experiment in all cases: NCI-60 one-dose screen, 48 h (100 = growth as untreated, 0 = no growth, -100 = all killed)
Settings in all cases: 10 µM

On to `CCOC(=O)c1cc(C(=O)c2cc(OC)c(OC)c(OC)c2)n2nc(C)ccc12`, for which the growth in the assay with SK-MEL-2 melanoma was 27.7%; in the assay with EKVX NSCLC, 88.3%; in the assay with SN12C renal it was 60.1%; in the assay with UO-31 renal, 39.9%; with TK-10 renal, 78%; with ACHN renal it was 49.4%. Further, the growth with A498 renal is 23.4%; in the assay on CCRF-CEM leukemia, 17.1%; in the assay with MOLT-4 leukemia, 18.4%; in the assay on SR leukemia it was 23%; in the assay with RPMI-8226 leukemia, 18%; with OVCAR-8 ovarian it was 25.4%. Moreover, the growth in the assay on OVCAR-5 ovarian is 64.9%; with OVCAR-4 ovarian, 51.8%; in the assay on SK-OV-3 ovarian, 24.1%; in the assay on IGROV1 ovarian it was 39.8%; in the assay on OVCAR-3 ovarian it was 12.5%; in the assay on HS 578T breast, 55.9%. The growth with NCI/ADR-RES ovarian is 20.9%.

Consider `Cc1c(Cl)cccc1NC(=O)CCCl`, for which the growth with SK-MEL-2 melanoma is 103%; in the assay on EKVX NSCLC, 106%; in the assay on SN12C renal, 95.8%; in the assay with UO-31 renal it was 86.6%; in the assay with TK-10 renal, 89.3%; with ACHN renal it was 108%. Further, the growth is 108% in the assay with A498 renal; 84.7% in the assay with CCRF-CEM leukemia; 85.3% with MOLT-4 leukemia; 84.1% in the assay with SR leukemia; 90.6% with RPMI-8226 leukemia; 94.2% in the assay on OVCAR-8 ovarian. For the same compound, the growth in the assay on OVCAR-5 ovarian was 106%; in the assay on OVCAR-4 ovarian it was 111%; in the assay with SK-OV-3 ovarian, 104%; in the assay on IGROV1 ovarian, 104%; in the assay with OVCAR-3 ovarian, 102%; in the assay on HS 578T breast it was 104%. In addition, the growth in the assay on NCI/ADR-RES ovarian is 105%.

As to `CCOC(=O)c1cc(C(=O)c2cc(OC)c(OC)c(OC)c2)n2ncc3ccccc3c12`, the growth was 78.5% in the assay with SK-MEL-2 melanoma; 94.5% in the assay with EKVX NSCLC; 101% with SN12C renal; 75.6% with UO-31 renal; 97.3% in the assay on TK-10 renal; 78.7% in the assay with ACHN renal. In addition, the growth in the assay on A498 renal was 73.6%; with CCRF-CEM leukemia, 70.1%; in the assay on MOLT-4 leukemia, 62%; in the assay with SR leukemia, 23.1%; with RPMI-8226 leukemia it was 81.9%; in the assay with OVCAR-8 ovarian it was 78.5%. The growth with OVCAR-5 ovarian is 99.3%; in the assay on OVCAR-4 ovarian, 83.8%; with SK-OV-3 ovarian, 83.4%; in the assay with IGROV1 ovarian, 75.9%; with OVCAR-3 ovarian, 47%; with HS 578T breast it was 85.5%. For the same compound, in the assay on NCI/ADR-RES ovarian, the growth is 63.6%.

As for `CCN1CCN(CCC(=O)Nc2cccc(-n3cc(-c4ccncc4)c(-c4ccc(Cl)c(OC)c4)n3)c2)CC1`, the growth in the assay with SK-MEL-2 melanoma is -19.5% (active); in the assay with EKVX NSCLC, 54.5%; in the assay on SN12C renal it was 38.8%; in the assay on UO-31 renal it was 34.6%; in the assay with TK-10 renal, 44.7%; in the assay with ACHN renal, 37.2%. In addition, the growth with A498 renal was -14.1% (active); in the assay with CCRF-CEM leukemia, 1.32% (active); in the assay with MOLT-4 leukemia, 2.89% (active); in the assay with SR leukemia, -12.3% (active); in the assay with RPMI-8226 leukemia, -38.8% (active); with OVCAR-8 ovarian it was 24.2%. For the same compound, the growth in the assay with OVCAR-5 ovarian is 37.6%; in the assay on OVCAR-4 ovarian, 43.1%; in the assay with SK-OV-3 ovarian it was 39.2%; in the assay with IGROV1 ovarian, 47.2%; in the assay on OVCAR-3 ovarian, 7.41% (active); in the assay with HS 578T breast it was 13.1%. Also, in the assay with NCI/ADR-RES ovarian, the growth is 15.2%.

In the case of `O=C(Nc1cccc2c1CCCC2)c1cc2ccccc2cc1O`, the growth in the assay with SK-MEL-2 melanoma was 41.1%; in the assay with EKVX NSCLC it was 59.8%; with SN12C renal, 25.6%; in the assay with UO-31 renal it was 17.5%; in the assay on TK-10 renal it was 88.1%; in the assay with ACHN renal, 38.4%. Besides, the growth with A498 renal was 10.6%; in the assay with CCRF-CEM leukemia, 20.9%; with MOLT-4 leukemia, 20.6%; in the assay on SR leukemia it was 18%; with RPMI-8226 leukemia, 8.51% (active); with OVCAR-8 ovarian, 55.9%. The growth with OVCAR-5 ovarian is 103%; in the assay on OVCAR-4 ovarian, 56.8%; in the assay on SK-OV-3 ovarian, 37%; in the assay on IGROV1 ovarian, 32.1%; in the assay with OVCAR-3 ovarian, 28.2%; in the assay on HS 578T breast, 47.5%. Besides, the growth in the assay on NCI/ADR-RES ovarian is 11.7%.

`CN(C)CCCOc1cccc(NC2=C(Cl)C(=O)C(Nc3cccc(OCCCN(C)C)c3)=C(Cl)C2=O)c1`: the growth was -65.6% (active) in the assay on SK-MEL-2 melanoma; -95.8% (active) in the assay on EKVX NSCLC; -69.2% (active) with SN12C renal; -92.7% (active) with UO-31 renal; -99.3% (active) in the assay with TK-10 renal; -98.3% (active) with ACHN renal. Besides, the growth was 44.5% with A498 renal; -37.6% (active) in the assay on CCRF-CEM leukemia; -37.1% (active) in the assay with MOLT-4 leukemia; -9.52% (active) in the assay on SR leukemia; -47.5% (active) with RPMI-8226 leukemia; -80.1% (active) in the assay with OVCAR-8 ovarian. Further, the growth was -47.9% (active) in the assay on OVCAR-5 ovarian; -98.8% (active) with OVCAR-4 ovarian; 98.2% in the assay with SK-OV-3 ovarian; -67.4% (active) with IGROV1 ovarian; -96% (active) in the assay on OVCAR-3 ovarian; -2.49% (active) with HS 578T breast. Besides, in the assay on NCI/ADR-RES ovarian, the growth is 74.7%.

Turning to `COc1cc(-c2nn(-c3ccc(NC(=O)NCCCNC(=O)c4ccccc4)cc3)cc2-c2ccncc2)ccc1Cl`, the growth in the assay on SK-MEL-2 melanoma was 18%; in the assay on EKVX NSCLC, 51.4%; in the assay with SN12C renal it was 54.5%; in the assay with UO-31 renal, 29.6%; in the assay with TK-10 renal it was 59.3%; in the assay with ACHN renal it was 23.7%. The growth is 12.7% in the assay with A498 renal; 14.5% with CCRF-CEM leukemia; 23.5% with MOLT-4 leukemia; 20.2% in the assay on SR leukemia; -3.49% (active) in the assay with RPMI-8226 leukemia; 20.6% in the assay on OVCAR-8 ovarian. Moreover, the growth with OVCAR-5 ovarian was 53%; in the assay with OVCAR-4 ovarian it was 44.4%; in the assay on SK-OV-3 ovarian, 23.8%; with IGROV1 ovarian it was 38.1%; with OVCAR-3 ovarian, 20.6%; with HS 578T breast, 40%. In addition, the growth in the assay on NCI/ADR-RES ovarian was 69.4%.

For the compound `COc1cc(C)ccc1Oc1nc(Nc2ccc(N3CCOCC3)cc2)ncc1NC(=O)Nc1cc(C(F)(F)F)cc(C(F)(F)F)c1`, the growth in the assay with SK-MEL-2 melanoma was 88.6%; in the assay on EKVX NSCLC, 80.7%; in the assay on SN12C renal it was 58.1%; with UO-31 renal, 67.5%; in the assay on TK-10 renal it was 51.1%; in the assay with ACHN renal, 24.4%. The growth in the assay on A498 renal is 67.8%; in the assay with CCRF-CEM leukemia it was 41.9%; with MOLT-4 leukemia it was 19.2%; in the assay with SR leukemia, 28.3%; in the assay with RPMI-8226 leukemia it was 61.9%; in the assay with OVCAR-8 ovarian, 44.3%. Moreover, the growth in the assay on OVCAR-5 ovarian was 106%; in the assay with OVCAR-4 ovarian, 66.3%; with SK-OV-3 ovarian it was 101%; with IGROV1 ovarian, 64%; in the assay with OVCAR-3 ovarian, 51.9%; in the assay on HS 578T breast, 43.6%. Also, the growth in the assay with NCI/ADR-RES ovarian is 46.6%.
